High-throughput results (PubChem)
Luciferase inh: inhibitors of firefly luciferase; purified firefly luciferase, luminescence, 8 min; Potency, µM (top dose mostly 57.1 µM), without a hit: at the top dose activity change, negative = inhibition, usual class: inhibitors; 72,000 tested, 2.2% active; note: nearly all actives have a fitted effect of over 40% in size
Target sequence (P08659 whole entry, looked up): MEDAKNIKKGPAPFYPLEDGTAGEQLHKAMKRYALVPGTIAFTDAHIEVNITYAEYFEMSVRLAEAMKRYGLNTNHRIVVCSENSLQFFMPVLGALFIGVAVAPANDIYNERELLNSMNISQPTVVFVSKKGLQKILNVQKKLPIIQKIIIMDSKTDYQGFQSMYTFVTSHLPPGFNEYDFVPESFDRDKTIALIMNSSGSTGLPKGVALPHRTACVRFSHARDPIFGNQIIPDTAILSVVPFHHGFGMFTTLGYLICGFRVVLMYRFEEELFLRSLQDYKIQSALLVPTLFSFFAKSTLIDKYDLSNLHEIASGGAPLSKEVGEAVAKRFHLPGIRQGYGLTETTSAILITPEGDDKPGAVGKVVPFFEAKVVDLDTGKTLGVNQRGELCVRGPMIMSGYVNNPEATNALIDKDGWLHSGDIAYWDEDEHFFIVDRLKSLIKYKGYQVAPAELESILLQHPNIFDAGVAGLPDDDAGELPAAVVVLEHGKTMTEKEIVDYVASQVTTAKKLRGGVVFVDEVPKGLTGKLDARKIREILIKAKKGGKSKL
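Firefly luciferase (PKLight detection mix) with 10 uM ATP in pH 7.2 imidazole buffer (KCl, MgCl2, Tween 20, BSA). Compounds tested across a concentration series (qHTS). Luminescence read after 8 min at ambient temperature.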
p53ts 39C tox: kills p53ts cells at the nonpermissive temperature | 130,000 tested, 1.5% active | AID 902 | Potency, µM (titrated, usually from 46.1 µM), for the others: at the top dose activity change, negative = cell killing, most hits filed as cytotoxic | H1299-p53A138V viability at 39C, ATP luminescence, 24 h; note: nearly all actives have a fitted effect of over 55% in size
p53ts 32C kill: p53ts cell cytotoxicity, permissive temperature. Potency, µM (top dose mostly 46.1 µM), for inactives: top-dose activity change, negative = cytotoxicity, usual class: cytotoxic. H1299-p53A138V at 32C, ATP luminescence viability, 24 h. 130,000 tested, 0.93% active;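 note: 0% = DMSO and -100% = full killing by reference compound; nearly all actives have a fitted effect of over 55% in size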
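H1299-p53 A138V cells (temperature-sensitive p53) exposed 24 h to up to 46 uM compound at 32C, where p53 is wild-type in conformation. Viability read as ATP luminescence and normalised to DMSO and 100 uM tamoxifen. AC50 fitted with the Hill equation.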
Starred values were filed as active, the others as inactive; [ ] = dose if it differs, or a comment. Shown are actives, neighbours in structure and some others; about 2.6% of the full set was active somewhere. Calls come from the whole dose curve; as a rule, active = well fitted curve in the direction sought with a large enough effect; inconclusive = small, poorly fitted or top-dose-only effect, or another doubt; inactive = no such curve, though single readings can be large; an effect the other way counts as inactive or inconclusive. Unless noted, % is set by controls: 0 for no effect and ±100 for the full control effect; potency is the fitted concentration of half-maximal effect.

Results for CC(=O)c1cccc(NC(=O)c2sc3nc4c(cc3c2N)CCCC4)c1 ?
p53ts 39C tox: 13µM*; p53ts 32C kill: inconclusive

How did CCCCC(=O)Nc1cccc(-c2cn3ccsc3n2)c1 do in these assays?
Luciferase inh: 13µM*; p53ts 39C tox: -26%; p53ts 32C kill: inconclusive

Results for COc1ccc(S(=O)(=O)c2c(Nc3c(C)cccc3C)sc(C(=O)c3ccc(F)cc3)c2N)cc1 ?
p53ts 39C tox: 2%; p53ts 32C kill: 1%

How did COc1ccc(OC)c(CCNC(=O)Cn2sc3nc(C)cc(C)c3c2=O)c1 do in these assays?
Luciferase inh: 10µM*; p53ts 39C tox: 16%; p53ts 32C kill: -13%

Results for CCn1c(SCC(=O)Nc2ccc(N3CCOCC3)c(Cl)c2)nnc1-c1ccc(N)cc1 ?
Luciferase inh: 13µM*; p53ts 39C tox: -19%; p53ts 32C kill: -22%

Results for COC(=O)c1cc(S(=O)(=O)N2CCN(c3ccc(C)cc3C)CC2)cn1C ?
p53ts 32C kill: 2%

What do the screens show for `COc1cccc(C2C(C(=O)Nc3ccccc3)=C(C)Nc3nc(-c4ccccc4)nn32)c1` (centres undefined)?
p53ts 39C tox: -5%; p53ts 32C kill: 10%

How did COc1cc2ccccc2cc1C(=O)Nc1cccnc1 do in these assays?
Luciferase inh: 16µM*; p53ts 39C tox: -19%; p53ts 32C kill: -20%

Results for Cn1ccnc1SCC(=O)Nc1ccccc1 ?
p53ts 39C tox: 14%; p53ts 32C kill: 4%

Results for O=C(Nc1cccc(C(F)(F)F)c1)c1noc2c1CCc1ccccc1-2 ?
p53ts 39C tox: -16%; p53ts 32C kill: -1%

Results for COc1ccc2[nH]c3nc(SCc4nnc(-c5ccccc5)o4)nnc3c2c1 ?
Luciferase inh: -40%; p53ts 39C tox: -24%; p53ts 32C kill: -3%

What do the screens show for `COc1cccc(NC(=O)c2oc3ccccc3c2NC(=O)c2ccc3c(c2)OCO3)c1`?
Luciferase inh: 4µM*; p53ts 39C tox: 10µM*; p53ts 32C kill: 10µM*

How did CCN(CC)CCCNC(=O)c1ccc(-n2c(=O)c(=O)[nH]c3ccccc32)cc1 do in these assays?
p53ts 39C tox: 10%; p53ts 32C kill: -2%

Results for CCC(=O)Nc1cccc(-c2cn3ccccc3n2)c1 ?
p53ts 39C tox: -13%

What do the screens show for `O=C(NC1CCCCC1)c1ccc(CSc2nc3cccnc3n2Cc2ccccc2F)cc1`?
p53ts 32C kill: -14%

Results for O=C(c1cc(-c2ccc(Br)cc2)n[nH]1)N1CCN(S(=O)(=O)c2ccc(Cl)s2)CC1 ?
p53ts 32C kill: -4%

Results for CCCN(C(=O)c1cc2c(s1)-c1ccccc1OC2)c1ccccc1F ?
p53ts 39C tox: -11%; p53ts 32C kill: 17%

What do the screens show for `COc1ccc(OCCSc2ncccn2)cc1`?
Luciferase inh: 25µM*; p53ts 39C tox: inconclusive; p53ts 32C kill: inconclusive

What do the screens show for `CCOC(=O)CC1c2cc(OCC)c(OCC)cc2CCN1C(=O)Nc1cccc(Cl)c1` (centres undefined)?
p53ts 39C tox: -2%; p53ts 32C kill: 2%

What do the screens show for `Cc1cccc(C)c1Nc1sc(C(=O)c2ccccc2)c(N)c1C(=O)Nc1ccc(F)cc1`?
p53ts 39C tox: -9%; p53ts 32C kill: -1%

What do the screens show for `O=NC1=C(c2c(O)[nH]c3ccccc23)CCCC1`?
Luciferase inh: 2%; p53ts 39C tox: 10%; p53ts 32C kill: -3%

What do the screens show for `CN(C)CCSc1nnc(-c2ccccc2)o1`?
Luciferase inh: -13%; p53ts 39C tox: -6%; p53ts 32C kill: -3%

Results for CCOC(=O)c1ccc2nc(NC(=O)C(C)C)sc2c1 ?
Luciferase inh: 2%; p53ts 39C tox: 6%; p53ts 32C kill: 7%

Results for COc1ccc(C2=NN(CC(=O)NCCCN(C)c3ccccc3)C(=O)CC2)cc1 ?
p53ts 39C tox: -22%; p53ts 32C kill: -10%

How did COc1ccc2nc(NC(=O)c3nc(S(=O)(=O)Cc4ccccc4)ncc3Cl)sc2c1 do in these assays?
p53ts 39C tox: 5µM*; p53ts 32C kill: 13µM*

Results for COc1ccc(OC(=O)c2cc(-c3ccc4c(c3)OCCO4)on2)cc1 ?
p53ts 39C tox: 13µM*; p53ts 32C kill: 13µM*

What do the screens show for `COc1ccc(C)cc1NC(=O)C(=O)NCC(c1cccnc1)N1CCc2ccccc21` (centres undefined)?
p53ts 39C tox: 10%; p53ts 32C kill: 4%

Results for O=C(Nc1nc(-c2ccccn2)cs1)c1ccc(Cl)s1 ?
Luciferase inh: -26%; p53ts 39C tox: 4%; p53ts 32C kill: 16%

What do the screens show for `CN(C)c1oc(-c2ccccc2F)nc1C#N`?
Luciferase inh: 0%; p53ts 39C tox: -3%; p53ts 32C kill: 2%

What do the screens show for `Cc1ccc(N2CCN(C(=O)c3c(C)oc4ncnc(N5CCCCC5)c34)CC2)c(C)c1`?
p53ts 39C tox: 20µM*; p53ts 32C kill: 15%

Results for COc1ccc2c(c1OC)C(=O)N1c3cccc(Cl)c3C(=O)OC21 (centres undefined) ?
Luciferase inh: -3%; p53ts 39C tox: 1%; p53ts 32C kill: 11%

How did CCc1ccc(-c2[nH]nc3nc(-c4cc(OC)ccc4OC)cc(C(=O)O)c23)cc1 do in these assays?
p53ts 39C tox: 4µM*; p53ts 32C kill: -2%

How did COc1cccc(NC(=O)c2ccc(CN3CCOCC3)cc2)c1 do in these assays?
Luciferase inh: inconclusive; p53ts 39C tox: 10µM*; p53ts 32C kill: 13µM*

Results for O=c1c(O)cc(C2Oc3cc(O)cc(O)c3CC2O)cc2c(C3Oc4cc(O)cc(O)c4CC3O)cc(O)c(O)c12 (centres undefined) ?
p53ts 39C tox: -20%; p53ts 32C kill: -16%

How did CCCCn1c(SCC(=O)Nc2cccc(OC)c2)nc2c(sc3ccccc32)c1=O do in these assays?
p53ts 39C tox: -30%; p53ts 32C kill: 10%

What do the screens show for `COc1cccc(NC(=O)CC2NCCNC2=O)c1` (centres undefined)?
p53ts 39C tox: 13%; p53ts 32C kill: 4%

What do the screens show for `COc1ccc(/C=C\c2onc(C)c2S(=O)(=O)N2CCC(C(=O)Nc3ccc(F)cc3F)CC2)cc1`?
p53ts 39C tox: 0%; p53ts 32C kill: -5%

Results for CC(=O)[C@@H]1CC[C@@H]2[C@@H]3CC=C4C[C@H](OS(=O)(=O)O)CC[C@@]4(C)[C@H]3CC[C@]21C ?
Luciferase inh: -3%; p53ts 39C tox: 17%; p53ts 32C kill: 6%

Results for Cc1cccc(C)c1NC(=O)c1oc2ccc3c(c2c1C)C(=O)CC(C)(C)O3 ?
p53ts 39C tox: -1%; p53ts 32C kill: 21%

How did Cn1cccc1C(=O)N1CCC2(CC1)CN(C(=O)Nc1cccc(C#N)c1)C2 do in these assays?
Luciferase inh: -3%[11.4 µM]; p53ts 39C tox: -5%; p53ts 32C kill: 4%

What do the screens show for `O=C(SCc1cccc2ccccc12)c1ccc(Cl)cc1`?
Luciferase inh: 4%[11.4 µM]; p53ts 39C tox: 1%[9.22 µM]; p53ts 32C kill: -3%[9.22 µM]

Results for Cc1ccc(NC(=O)c2ccccc2O)cc1 ?
Luciferase inh: 5µM*; p53ts 39C tox: 10µM*; p53ts 32C kill: 14µM*
